In the supplement of paper PMC10646978:
± gives the standard deviation.

The compounds below were run on RAW-Dual (murine macrophage reporter line) (assay: NF-kB reporter (SEAP) activity fold change vs agonist alone; higher = enhanced NF-kB activity). Settings: modulator concentration 10 µM; agonist: MPLA […].
Method in brief: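 Overnight stimulation with a PRR agonist followed pre-incubation for 1 hour at 37 °C with compound at 10 μM final. This was done in RAW-Dual murine macrophage reporter cells seeded at 50 000 per well in 384-well plates. NF-κB (SEAP, QUANTI-Blue absorbance at 620 nm) and IRF (Lucia luciferase, QUANTI-Luc luminescence) were read from the supernatant. Each reporter's fold change relative to the mean agonist-only control on the same plate was averaged over replicate plates.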

Structure (SMILES)	NF-kB reporter
COCCCNC(=O)C1CCCN(c2ccc(Sc3ccc(Br)cc3)nn2)C1 (configuration not stated)	1.15 ± 0.11
O=C(c1ccc(F)cc1)N(C1CCCCC1)C1CCCCC1	1.07 ± 0.1
CCCc1nc2c(C)cc(-c3nc4ccccc4n3C)cc2n1Cc1ccc(-c2ccccc2C(=O)O)cc1	0.99 ± 0.073
Cc1ccc(NC(=O)C(C#N)=Cc2ccc(-c3cccc([N+](=O)[O-])c3)o2)cc1	0.904 ± 0.054
COc1ccc(N(CC(=O)Nc2ccccc2C(F)(F)F)S(C)(=O)=O)cc1	0.795 ± 0.17
COc1ccccc1S(=O)(=O)N1CC(Oc2nc3c(C(F)(F)F)cccc3s2)C1	1.38 ± 0.14
COC(=O)C1=C(C)NC(C)=C(C(=O)OCC(C)C)C1c1ccccc1[N+](=O)[O-] (configuration not stated)	0.748 ± 0.075
Fc1ccc(Nc2nc(NN=Cc3ccccc3F)nc(N3CCCCC3)n2)cc1	1.02 ± 0.096
COc1ccc(S(=O)(=O)Nc2ccc(Oc3ccccc3)cc2)cc1	2.55 ± 1.5
Br.CN(C)CCCC1(c2ccc(F)cc2)OCc2cc(C#N)ccc21 (configuration not stated)	0.95 ± 0.07
COc1cccc(N2C(=O)CN(Cc3ccccc3)C3CS(=O)(=O)CC32)c1 (configuration not stated)	1.49 ± 0.093
O=C(O)CC(C(=O)O)N1C(=O)C(=C2C(=O)Nc3ccc(Br)cc32)SC1=S (configuration not stated)	0.837 ± 0.069
c1ccc(CNc2nc(N3CCOCC3)nc(N3CCOCC3)n2)cc1	0.987 ± 0.081
Cc1nnc(NC(=O)c2cccc([N+](=O)[O-])c2)s1	0.999 ± 0.038
COc1ccc(N(CC(=O)N2CCc3ccccc3C2)S(C)(=O)=O)c(OC)c1	0.913 ± 0.057
O=C(Nc1cccnc1)c1ccc(OC2CCOCC2)nc1	1 ± 0.063
CC[C@H](C)C(=O)O[C@H]1C[C@@H](C)C=C2C=C[C@H](C)[C@H](CC[C@@H]3C[C@@H](O)CC(=O)O3)[C@H]21	1.77 ± 0.078
